# FMDV antiviral – High Throughput Screening for Foot and Mouth Disease Virus Antivirals; Potency, µM (titrated, usually from 57.9 µM), without a hit: top-dose activity change, negative = inhibition, actives largely listed as inhibitors; FMDV antiviral cell-based qHTS; 1.2% of 410,000 active; AID 1159524, 2015; calls by dose curve; tested in HEK293T cells; note: read-out not given here; potency is the fitted concentration of half-maximal effect; nearly all actives have a fitted effect of over 45% in size
# HCMV antiviral – qHTS Assay for inhibitors of the human cytomegalovirus (HCMV); activity change, negative = inhibition, % at 57.5 µM; HFF cells, HCMV-luciferase reporter, 72 h; stronger effect = lower value; 4.5% of 410,000 active; AID 1259415, 2018; in the data active = activity change below about -60%; inconclusive = no clear call, values can overlap the other calls; inactive = above about -39%
#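 Human foreskin fibroblasts infected with luciferase-reporter HCMV at MOI 1 PFU/cell, compounds at two doses. Luciferase measured 72 h post infection; normalized to buffer-only basal and Salinomycin (10uM) controls.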
# AmpC no deterg – qHTS Inhibitors of AmpC Beta-Lactamase (assay without detergent). P00811. AmpC nitrocefin hydrolysis, absorbance 480 nm, 0.0001% Triton. Potency, µM (top dose mostly 57.1 µM), for inactives: at the highest dose activity change, negative = inhibition, usual class: inhibitors. 0.52% of 330,000 active. AID 485341, 2010;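 note: potency is the fitted concentration of half-maximal effect; plate controls were no compound for no effect and no enzyme for full effect; nearly all actives have a fitted effect of over 20% in size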
# Target sequence (P00811 whole entry, looked up): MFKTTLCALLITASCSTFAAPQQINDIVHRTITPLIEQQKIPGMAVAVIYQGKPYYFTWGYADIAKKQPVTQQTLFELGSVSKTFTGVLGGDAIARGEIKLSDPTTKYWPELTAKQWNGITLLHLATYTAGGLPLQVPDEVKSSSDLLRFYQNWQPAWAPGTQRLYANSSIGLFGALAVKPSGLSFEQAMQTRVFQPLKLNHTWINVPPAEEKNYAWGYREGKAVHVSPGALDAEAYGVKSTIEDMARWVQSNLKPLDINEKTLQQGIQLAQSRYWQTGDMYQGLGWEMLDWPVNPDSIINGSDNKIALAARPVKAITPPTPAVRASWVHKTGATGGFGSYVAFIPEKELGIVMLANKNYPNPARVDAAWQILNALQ
#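 20 mM phosphate pH 7.0 + 0.01% (detergent screen) or 0.0001% Triton X-100; 5.3 nM AmpC reagent; cpd preinc 15 min RT; nitrocefin (800 uM stock) to start; A480 q20 s × 4 min; Activity was normalised to no-enzyme and no-compound control wells.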
# HCV inhibitor – qHTS Assay for Inhibitors of Hepatitis C Virus (HCV); 3.4% of 340,000 active; Huh7.5.1 HCVcc-Cre infection, luciferase reporter, 44 h; Potency, µM (titrated, usually from 41.8 µM), for the others: at the highest dose activity change, negative = inhibition, most hits filed as inhibitors; note: potency is the fitted concentration of half-maximal effect
#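 Seed cells (1,000/well) for 4 h; treat with compound and infect with HCVcc-Cre, moi about 0.5. Incubate 44 h, then detect luciferase activity.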
# AmpC inh detg – qHTS Inhibitors of AmpC Beta-Lactamase (assay with detergent); P00811; AmpC hydrolysis of nitrocefin, absorbance 480 nm, 0.01% Triton; Potency, µM (titrated, usually from 114 µM), for the others: at the top dose activity change, negative = inhibition, actives largely listed as inhibitors; 0.041% of 370,000 active; AID 485294, 2010;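 note: potency is the fitted concentration of half-maximal effect; 0% = no-compound wells and -100% = no-enzyme wells; nearly all actives have a fitted effect of over 25% in size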
#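 20 mM phosphate pH 7.0 + 0.01% (detergent screen) or 0.0001% Triton X-100; 5.3 nM AmpC reagent; cpd preinc 15 min RT; nitrocefin (800 uM stock) to start; A480 q20 s × 4 min; Activity was normalised to no-enzyme and no-compound control wells.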
# * marks the source's active call; other numbers are inactive results; ? = inconclusive; nt = no result shown; ! = a repeat was not active. This is a sample that favours compounds with a hit; in the whole collection about 7.3% have one here. Unless noted, calls come from the whole dose curve; as a rule, active = well fitted curve in the direction sought with a large enough effect; inconclusive = small, poorly fitted or top-dose-only effect, or another doubt; inactive = no such curve, though single readings can be large; an effect the other way counts as inactive or inconclusive. Unless noted, % is set by controls: 0 for no effect and ±100 for the full control effect.
SMILES,FMDV antiviral,HCMV antiviral,AmpC no deterg,HCV inhibitor,AmpC inh detg
Cc1cccc(C)c1NC(=O)C1CCCN1S(=O)(=O)c1cccc2nsnc12 (centres undefined),-8.5%,24.5,nt,nt,10.9%
COc1cccc(NC(=S)N2CCC(c3ccc(C)cc3)C2)c1 (centres undefined),-2.5%,52.5,-34.3%,-16.8%,-5.2%
COc1ccc(OC)c(NC(=O)CN(c2ccccc2OC)S(=O)(=O)c2ccc(C)cc2)c1,-23.5%,-100.1*,nt,nt,10.2%
CCOC(=O)C1=C(C)NC(C)=C(C(=O)OCC)C1C(=O)OCC(=O)NCc1ccco1,-1.6%,5.9,28.9%,?,nt
OCCN(CCO)c1ccc(C(c2ccccc2Cl)c2ccc(N(CCO)CCO)cc2Cl)c(Cl)c1,39.8µM*,nt,194.3%,?,-7.9%
Cc1ccc(S(=O)(=O)c2c(C)nn(C(C)(C)C)c2OC(=O)C(C)(C)C)cc1,?,32.1,52.4%,?,-23.7%
CCOC(=O)C1CSCCS(=O)(=O)N1Cc1ccccc1C (centres undefined),nt,-5.2,nt,nt,nt
CC(=NNC(=O)c1ccncc1)c1ccc(O)cc1O,10.1%,-36.7,nt,11.2µM*,nt
O=[N+]([O-])c1ccc(NC(=S)NCc2ccncc2)cc1,-5.9%,-19.1,-36.4%,?,4.9%
O=S(=O)(c1ccc2ccccc2c1)N1CCC(c2nc(-c3ccncc3)no2)CC1,?,-73.4*,-11.9%,8.91µM*,?
Cc1csc2nc(COC(=O)c3ccc(NC(=O)c4ccccc4Br)cc3)cc(=O)n12,-2.9%,-72.4*,nt,nt,-1.4%
O=C(COc1coc(CN2CCc3ccccc3C2)cc1=O)Nc1cccc(Cl)c1,-22.7%,-19.7,-1.5%,?,-8.6%
C=CC(=O)Nc1ccc(Nc2nc(NC3CCC(N(C)C)CC3)nc3c2ncn3C(C)C)cc1 (centres undefined),-46.7%,nt,-7.8%,1.26µM*,nt
COc1cc(NC(=O)CN2C(=O)CCc3cc(Br)ccc32)cc(OC)c1OC,-13.8%,7.5,nt,nt,2.1%
COc1cccc(OCCNc2cc(N3CCOCC3)ccc2[N+](=O)[O-])c1,-1.3%,30.8,-22.2%,14.1µM*,-3.6%
COC(=O)c1cc(-c2ccccc2)sc1NC(=O)CN1C(=O)c2ccccc2C1=O,2.3%,-64.1*,-33.5%,?,-5.5%
COC(=O)C(Nc1ccccc1Cl)(c1cc(C)c(O)c(C)c1)C(F)(F)F (centres undefined),-8.2%,-77.6*,-17.8%,14.1µM*,?
COc1cccc(NC(=O)C2(C)CCN2Cc2ccccc2OC(F)F)c1 (centres undefined),-26.0%,?,nt,nt,nt
O=C(NCCCN1CCOCC1)/C(=C/c1ccc(-c2cccc([N+](=O)[O-])c2)o1)NC(=O)c1ccccc1,-25.9%,18.2,nt,nt,nt
CCN(CC)C(=O)C1=C(C)N(CCC2=CCCCC2)C(=O)C(CC(=O)NCCCN(C)C)C1 (centres undefined),-29.2%,1.0,nt,nt,nt
Cc1[nH]c2ccccc2c1Cc1n[nH]c(=S)n1C,-8.0%,-14.0,-27.2%,20.7%,-3.0%
COc1cc(NC(=O)c2ccnc(N)c2)cc(C(=O)Nc2cccc(C(F)(F)F)c2)c1,-7.4%,21.2,-17.9%,-26.0%,1.6%
CSc1ccc(CN2CCC2(C)C(=O)Nc2cnc3ccccc3c2)cc1 (centres undefined),-14.7%,-9.3,nt,nt,nt
Cc1cccc(N=C2NC(=O)/C(=C/C=C/c3ccco3)S2)c1,9.4%,13.9,28.2µM*,?,-14.1%
COCC(C)NC(=O)C1CC(c2cccc(Br)c2)=NO1 (centres undefined),13.6%,30.3,-4.3%,3.16µM*,-7.4%
SMILES,FMDV antiviral,HCMV antiviral,AmpC no deterg,HCV inhibitor,AmpC inh detg
COc1ccccc1C(=O)N1CCN(CCc2ccccc2)CC1,4.9%,9.3,7.1%,10.8%,-10.2%
CCOC(=O)c1nc(-c2ccc(OC)c(OC)c2)no1,-15.4%,15.1,0.2%,20.5%,-1.0%
CCOC(=O)N1CCN(C(=O)COC(=O)CSc2ccc([N+](=O)[O-])cc2)CC1,1.8%,-28.8,6.1%,13.3%,-16.2%
COc1ccc(OC)c2sc(N(CCCN(C)C)C(=O)c3ccc(S(=O)(=O)N4CCc5ccccc5C4)cc3)nc12,nt,nt,185.3%,3.98µM*,0.0%
CC(=O)Nc1nc2ccc(S(=O)(=O)N3CCCC3)cc2s1,12.6%,-63.3*,-16.6%,0.6%,2.5%
CN(c1ccccc1)S(=O)(=O)c1ccc(Cl)c(C(=O)NC2=NCCS2)c1,-21.2%,-101.3*,-23.0%,?,-1.0%
O=c1c(-c2ccccc2)coc2cc(O)cc(O)c12,21.8%,nt,nt,nt,nt
CC(=O)Nc1ccccc1NC(=O)C/C(C)=N/NC(=O)c1ccncc1,-17.4%,-88.6*,-22.8%,24.3%,?
CC(C)CN=C(NS(=O)(=O)c1ccccc1)C(Cl)(Cl)Cl,?,-99.5*,-17.0%,5.01µM*,?
CC(=O)Nc1cc(C(=O)Nc2ccc3c(c2)N(C)C(=O)c2ccccc2S3)ccc1C,-20.6%,2.5,nt,nt,5.2%
C=CCN(CC=C)CC(O)CN(c1cc([N+](=O)[O-])ccc1OC)S(=O)(=O)c1ccccc1 (centres undefined),39.5%,-107.3*,1.8%,12.3%,-2.9%
Cc1cc(Oc2ccc(-c3ccccc3)cc2)n2ncnc2n1,39.8µM*,80.8,37.4%,18.2%,-12.0%
NC[C@@H]1O[C@H](C23CC4CC(CC(C4)C2)C3)Cc2c1ccc(O)c2O,39.8µM*!,?,-8.8%,6.4%,6.6%
Cc1cc(C)cc(NS(=O)(=O)c2cnc(Cl)c(Cl)c2)c1,14.5%,-14.6,-14.6%,11.2µM*,-4.1%
CCOC(=O)N1CCC(NC(=O)c2ccc(CO)c(C(=O)NC3CCN(C(=O)OCC)CC3)c2)CC1,-4.3%,18.3,13.1%,9.2%,?
CSc1cc(/C=N/O)c(SC)s1,-25.5%,-6.4,-17.0%,10µM*,3.4%
COc1cc2oc3ccccc3c2cc1N(CC(=O)N(C)C)S(=O)(=O)c1ccccc1,38.4%,75.9,nt,-19.8%,-3.0%
COc1ccc(-n2ccn3c(CCC(=O)N4CCN(c5cccc(C)c5C)CC4)nnc3c2=O)cc1,-4.4%,?,16.8%,6.6%,3.8%
Cc1cc(NC(=O)Cn2nnc3sc4c(c3c2=O)CCC(C(C)(C)C)C4)no1 (centres undefined),-14.2%,?,-33.2%,11.2µM*,2.4%

# High-throughput results from PubChem.
